Out of some 5,500 compounds screened, about 2,000 (36%) were called active. Inconclusive results (about 18%) are left out. No stated cut-off is given here; in the data, active means normalized growth mostly below about 0.91 (no sharp cut-off); inconclusive means no clear call, values can overlap the other calls; inactive means mostly above about 0.92. The list shows a part of the results.
Assay: chemical genetic growth profiling, strain panel (AID 1159580);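 further: tested at 20 µM; growth read once vehicle control cultures reached saturation at 30 °C; 1 = growth at the plate median or of vehicle wells; lower values mean less growth of the strain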
Details: growth OD

Measured: normalized growth

CC[C@@H](CO)NC(=O)[C@@H]1C=C2c3cccc4[nH]cc(c34)C[C@H]2N(C)C1
inactive: S. cerevisiae deletion strains, locus YKL009W, strain mrt4, active compounds read low 0.999 | S. cerevisiae deletion strains, locus YKL068W, active compounds read low 0.996 | S. cerevisiae deletion strains, locus YKL085W, strain MDH1 (second series), active compounds read low 1.02 | S. cerevisiae deletion strains, locus YKL085W, strain MDH1, active compounds read low 1.02 | S. cerevisiae deletion strains, locus YKL160W, strain elf1, active compounds read low 0.982 | S. cerevisiae deletion strains, locus YKL190W, strain CNB1, active compounds read low 0.997 | S. cerevisiae deletion strains, locus YKR001C, strain vps1, active compounds read low 0.947 | S. cerevisiae deletion strains, locus YKR026C, strain gcn3, active compounds read low 1 | S. cerevisiae deletion strains, locus YKR091W, strain srl3, active compounds read low 0.997 | S. cerevisiae deletion strains, locus YLL001W, strain dnm1, active compounds read low 0.982 | S. cerevisiae deletion strains, locus YLL026W, active compounds read low 0.986 | S. cerevisiae deletion strains, locus YLL041C, strain sdh2, active compounds read low 1 | S. cerevisiae deletion strains, locus YLR027C, strain aat2, active compounds read low 0.993 | S. cerevisiae deletion strains, locus YLR039C, strain RIC1, active compounds read low 1.04 | S. cerevisiae deletion strains, locus YLR058C, strain SHM2, active compounds read low 0.989 | S. cerevisiae deletion strains, locus YLR102C, strain apc9, active compounds read low 0.985 | S. cerevisiae deletion strains, locus YLR113W, strain HOG1, active compounds read low 1.03 | S. cerevisiae deletion strains, locus YLR221C, strain rsa3, active compounds read low 0.999 | S. cerevisiae deletion strains, locus YLR258W, strain gsy2, active compounds read low 1 | S. cerevisiae deletion strains, locus YLR262C, strain YPT6 (second series), active compounds read low 0.991 | S. cerevisiae deletion strains, locus YLR262C, strain YPT6, active compounds read low 1.06 | S. cerevisiae deletion strains, locus YLR268W, strain sec22, active compounds read low 0.985 | S. cerevisiae deletion strains, locus YLR320W, strain mms22, active compounds read low 0.98 | S. cerevisiae deletion strains, locus YLR330W, strain CHS5, active compounds read low 0.992 | S. cerevisiae deletion strains, locus YLR342W, strain FKS1 (second series), active compounds read low 0.983 | S. cerevisiae deletion strains, locus YLR342W, strain FKS1, active compounds read low 0.982 | S. cerevisiae deletion strains, locus YLR357W, strain rsc2, active compounds read low 0.978 | S. cerevisiae deletion strains, locus YLR370C, strain arc18, active compounds read low 1 | S. cerevisiae deletion strains, locus YLR371W, strain rom2, active compounds read low 0.986 | S. cerevisiae deletion strains, locus YLR384C, strain iki3, active compounds read low 0.997 | S. cerevisiae deletion strains, locus YLR418C, strain cdc73, active compounds read low 0.926 | S. cerevisiae deletion strains, locus YML016C, strain PPZ1, active compounds read low 0.978 | S. cerevisiae deletion strains, locus YML032C, strain rad52, active compounds read low 0.971 | S. cerevisiae deletion strains, locus YML120C, strain ndi1, active compounds read low 1.01 | S. cerevisiae deletion strains, locus YML124C, strain tub3, active compounds read low 0.987 | S. cerevisiae deletion strains, locus YMR058W, strain fet3, active compounds read low 0.99 | S. cerevisiae deletion strains, locus YMR078C, strain ctf18, active compounds read low 0.996 | S. cerevisiae deletion strains, locus YMR125W, strain sto1, active compounds read low 1.01 | S. cerevisiae deletion strains, locus YMR129W, active compounds read low 1 | S. cerevisiae deletion strains, locus YMR205C, strain PFK2, active compounds read low 0.993 | S. cerevisiae deletion strains, locus YMR223W, strain ubp8, active compounds read low 0.961 | S. cerevisiae deletion strains, locus YMR231W, strain pep5, active compounds read low 0.992 | S. cerevisiae deletion strains, locus YMR263W, strain SAP30, active compounds read low 1.01 | S. cerevisiae deletion strains, locus YMR307W, strain GAS1, active compounds read low 0.972 | S. cerevisiae deletion strains, locus YNL067W, strain RPL9B, active compounds read low 1.04 | S. cerevisiae deletion strains, locus YNL071W, strain lat1, active compounds read low 1 | S. cerevisiae deletion strains, locus YNL128W, strain TEP1, active compounds read low 1.01 | S. cerevisiae deletion strains, locus YNL153C, strain GIM3, active compounds read low 1.02 | S. cerevisiae deletion strains, locus YNL183C, strain NPR1, active compounds read low 0.978 | S. cerevisiae deletion strains, locus YNL209W, strain ssb2, active compounds read low 1 | S. cerevisiae deletion strains, locus YNL233W, strain BNI4, active compounds read low 0.983 | S. cerevisiae deletion strains, locus YNL248C, strain rpa49, active compounds read low 1 | S. cerevisiae deletion strains, locus YNL250W, strain rad50, active compounds read low 0.978 | S. cerevisiae deletion strains, locus YNL271C, strain bni1, active compounds read low 0.981 | S. cerevisiae deletion strains, locus YNL298W, strain CLA4, active compounds read low 0.999 | S. cerevisiae deletion strains, locus YNL307C, strain MCK1, active compounds read low 0.973 | S. cerevisiae deletion strains, locus YNL322C, strain KRE1 (second series), active compounds read low 0.993 | S. cerevisiae deletion strains, locus YNL322C, strain KRE1, active compounds read low 0.997 | S. cerevisiae deletion strains, locus YNR049C, strain mso1, active compounds read low 0.999 | S. cerevisiae deletion strains, locus YNR052C, strain pop2, active compounds read low 0.996 | S. cerevisiae deletion strains, locus YOL006C, strain TOP1, active compounds read low 1.03 | S. cerevisiae deletion strains, locus YOL012C, strain htz1 0.998 | S. cerevisiae deletion strains, locus YOL147C, strain pex11, active compounds read low 0.994 | S. cerevisiae deletion strains, locus YOR001W, strain rrp6, active compounds read low 0.992 | S. cerevisiae deletion strains, locus YOR061W, strain CKA2, active compounds read low 0.991 | S. cerevisiae deletion strains, locus YOR069W, strain VPS5, active compounds read low 0.986 | S. cerevisiae deletion strains, locus YOR070C, strain gyp1, active compounds read low 1 | S. cerevisiae deletion strains, locus YOR080W, strain dia2, active compounds read low 0.994 | S. cerevisiae deletion strains, locus YOR083W, strain WHI5, active compounds read low 0.963 | S. cerevisiae deletion strains, locus YOR106W, strain vam3, active compounds read low 0.993 | S. cerevisiae deletion strains, locus YOR136W, strain idh2, active compounds read low 0.986 | S. cerevisiae deletion strains, locus YOR144C, strain elg1, active compounds read low 0.984 | S. cerevisiae deletion strains, locus YOR184W, strain ser1, active compounds read low 0.966 | S. cerevisiae deletion strains, locus YOR231W, strain MKK1, active compounds read low 1.03 | S. cerevisiae deletion strains, locus YOR265W, strain rbl2, active compounds read low 1.01 | S. cerevisiae deletion strains, locus YOR270C, strain vph1, active compounds read low 1.03 | S. cerevisiae deletion strains, locus YOR290C, strain snf2, active compounds read low 1 | S. cerevisiae deletion strains, locus YOR316C, strain cot1, active compounds read low 0.987 | S. cerevisiae deletion strains, locus YPL051W, strain arl3, active compounds read low 0.992 | S. cerevisiae deletion strains, locus YPL055C, strain LGE1, active compounds read low 1.07 | S. cerevisiae deletion strains, locus YPL078C, strain atp4, active compounds read low 0.98 | S. cerevisiae deletion strains, locus YPL106C, strain sse1, active compounds read low 0.981 | S. cerevisiae deletion strains, locus YPL240C, strain hsp82, active compounds read low 0.995 | S. cerevisiae deletion strains, locus YPL241C, strain CIN2, active compounds read low 0.997 | S. cerevisiae deletion strains, locus YPL256C, strain CLN2, active compounds read low 1.1 | S. cerevisiae deletion strains, locus YPR119W, strain clb2, active compounds read low 0.989 | S. cerevisiae deletion strains, locus YPR141C, strain kar3, active compounds read low 0.992 | S. cerevisiae deletion strains, locus YPR163C, strain tif3, active compounds read low 0.987 | S. cerevisiae deletion strains, locus YPR167C, strain met16, active compounds read low 0.987 | S. cerevisiae deletion strains, strain wtn01, active compounds read low 0.975 | S. cerevisiae strains, strain wild type, active compounds read low 0.982

From PubChem BioAssay AID1159580 (chemical genetic matrix, 2015)
